Laboratory results taken from PubChem BioAssay (EPA / NIEHS).
Records with an inconclusive call do not appear. Active and inactive are the calls of the source. How the source made its calls: active means hit-call score of the fitted dose curve at least 0.9, where 1 is the maximum; inconclusive means response in the unintended direction; inactive means score below 0.9.

Experiments:
[1] = molecular target: human Purinergic Receptor P2Y, P2RY1 (gene 5028) (UniProt P47900); test: NVS_GPCR_hPY2: NovaScreen (NVS) G Protein-Coupled Receptor Assay for human Purinergic Receptor P2Y (AID 2283281)
Sequence of human Purinergic Receptor P2Y, P2RY1 (gene 5028) (P47900 whole entry, looked up): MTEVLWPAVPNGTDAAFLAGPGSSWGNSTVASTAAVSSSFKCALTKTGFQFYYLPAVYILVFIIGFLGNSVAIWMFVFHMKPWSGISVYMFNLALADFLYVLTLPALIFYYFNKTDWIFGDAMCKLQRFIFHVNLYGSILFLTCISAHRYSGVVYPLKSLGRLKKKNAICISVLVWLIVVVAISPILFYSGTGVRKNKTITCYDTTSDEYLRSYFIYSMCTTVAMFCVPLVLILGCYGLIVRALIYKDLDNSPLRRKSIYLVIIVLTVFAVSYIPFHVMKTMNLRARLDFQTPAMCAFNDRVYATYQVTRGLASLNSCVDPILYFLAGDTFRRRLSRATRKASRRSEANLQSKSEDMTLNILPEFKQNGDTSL
Summary of the method: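 Cell-free radioligand binding using U937-derived protein, 1 h after dosing, filter-based scintillation counting. Screened in duplicate at 25 uM; actives rerun as concentration-response up to 50 uM; loss of signal versus DMSO.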

[2] = molecular target: Neuropeptide Y receptor type 2 (Homo sapiens) (UniProt P49146); test: NVS_GPCR_hNPY2: NovaScreen (NVS) G Protein-Coupled Receptor Assay for human Neuropeptide Receptor Y2 (NPY2) (AID 2283277)
Summary of the method: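 Radioligand binding on membranes extracted from SK-N-MC cells, cell-free, read 1 h after dosing by filter-based scintillation counting. Loss of signal vs DMSO. Primary screen in duplicate at 25 uM; actives followed up in concentration-response up to 50 uM.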

[3] = molecular target: human Thromboxane A2 Receptor (TXA2), TBXA2R (gene 6915) (UniProt P21731); test: NVS_GPCR_hTXA2: NovaScreen (NVS) G Protein-Coupled Receptor Assay for human Thromboxane A2 Receptor (TXA2) (AID 2283282);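 further: actives reduce bound radioligand signal relative to DMSO baseline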
Sequence of human Thromboxane A2 Receptor (TXA2), TBXA2R (gene 6915) (P21731 whole entry, looked up): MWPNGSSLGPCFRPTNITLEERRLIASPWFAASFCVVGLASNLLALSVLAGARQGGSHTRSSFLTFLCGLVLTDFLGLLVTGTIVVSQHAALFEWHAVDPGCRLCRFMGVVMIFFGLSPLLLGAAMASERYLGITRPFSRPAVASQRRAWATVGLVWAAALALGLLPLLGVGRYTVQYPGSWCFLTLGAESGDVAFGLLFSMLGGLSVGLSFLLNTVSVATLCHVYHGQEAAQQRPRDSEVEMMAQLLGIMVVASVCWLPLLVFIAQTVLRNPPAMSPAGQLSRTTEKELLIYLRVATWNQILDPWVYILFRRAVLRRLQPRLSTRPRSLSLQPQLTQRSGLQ
Summary of the method: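 Cell-free radioligand binding on membrane protein from human platelets; radioligand displacement read by filter-based scintillation counting after 1 h. Primary screen in duplicate at 25 uM, actives then run in concentration series; loss of signal versus DMSO.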

[4] = molecular target: human Leukotriene B4 Receptor 1 (LTB4-BLT1), LTB4R (gene 1241) (UniProt Q15722); test: NVS_GPCR_hLTB4_BLT1: NovaScreen (NVS) G Protein-Coupled Receptor Assay for human Leukotriene B4 Receptor 1 (LTB4-BLT1) (AID 2283271)
Sequence of human Leukotriene B4 Receptor 1 (LTB4-BLT1), LTB4R (gene 1241) (Q15722 whole entry, looked up): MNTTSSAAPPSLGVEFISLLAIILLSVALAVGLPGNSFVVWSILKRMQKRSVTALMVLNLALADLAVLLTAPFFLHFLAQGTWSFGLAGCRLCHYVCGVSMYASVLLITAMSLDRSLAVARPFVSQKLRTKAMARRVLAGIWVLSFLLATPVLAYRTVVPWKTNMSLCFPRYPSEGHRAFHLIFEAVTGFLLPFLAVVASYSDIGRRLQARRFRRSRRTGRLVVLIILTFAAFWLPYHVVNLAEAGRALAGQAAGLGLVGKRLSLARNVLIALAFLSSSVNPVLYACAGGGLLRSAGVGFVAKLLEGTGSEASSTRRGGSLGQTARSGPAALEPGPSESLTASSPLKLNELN
Summary of the method: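 Radioligand displacement binding on receptor extracted from human neutrophils, cell-free, 1 h after dosing; filter-based scintillation counting. Primary screen in duplicate at 25 uM, actives retested in concentration-response up to 50 uM; loss of signal versus DMSO.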

[5] = molecular target: human Dopamine Receptor D2 (DRD2), DRD2 (gene 1813) (UniProt P14416); test: NVS_GPCR_hDRD2s: NovaScreen (NVS) G Protein-Coupled Receptor Assay for human Dopamine Receptor D2 (DRD2) (AID 2283266)
Sequence of human Dopamine Receptor D2 (DRD2), DRD2 (gene 1813) (P14416 whole entry, looked up): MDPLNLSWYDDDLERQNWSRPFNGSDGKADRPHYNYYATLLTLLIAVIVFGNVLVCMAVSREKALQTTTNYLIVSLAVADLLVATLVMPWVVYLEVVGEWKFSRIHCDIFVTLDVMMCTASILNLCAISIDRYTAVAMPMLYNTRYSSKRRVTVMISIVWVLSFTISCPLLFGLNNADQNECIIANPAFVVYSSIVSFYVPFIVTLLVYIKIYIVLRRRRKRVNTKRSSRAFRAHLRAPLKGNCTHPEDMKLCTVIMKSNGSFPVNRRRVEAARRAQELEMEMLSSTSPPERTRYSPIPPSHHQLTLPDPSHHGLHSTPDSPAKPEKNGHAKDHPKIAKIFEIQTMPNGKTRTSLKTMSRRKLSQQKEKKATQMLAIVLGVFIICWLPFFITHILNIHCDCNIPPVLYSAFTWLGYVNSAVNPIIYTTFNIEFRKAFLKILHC
Summary of the method: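 Radioligand displacement used human DRD2 membranes extracted from CHO cells and was read by filter-based scintillation counting after 1.5 hours. Primary screening was in duplicate at 25 uM. Loss of signal versus DMSO was fitted, with concentration series in follow-up.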

[6] = molecular target: human Neurokinin, NK2 Receptor, TACR2 (gene 6865) (UniProt P21452); test: NVS_GPCR_hNK2: NovaScreen (NVS) G Protein-Coupled Receptor Assay for human Neurokinin, NK2 Receptor (AID 2283278);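 further: actives reduce bound radioligand signal relative to DMSO baseline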
Sequence of human Neurokinin, NK2 Receptor, TACR2 (gene 6865) (P21452 whole entry, looked up): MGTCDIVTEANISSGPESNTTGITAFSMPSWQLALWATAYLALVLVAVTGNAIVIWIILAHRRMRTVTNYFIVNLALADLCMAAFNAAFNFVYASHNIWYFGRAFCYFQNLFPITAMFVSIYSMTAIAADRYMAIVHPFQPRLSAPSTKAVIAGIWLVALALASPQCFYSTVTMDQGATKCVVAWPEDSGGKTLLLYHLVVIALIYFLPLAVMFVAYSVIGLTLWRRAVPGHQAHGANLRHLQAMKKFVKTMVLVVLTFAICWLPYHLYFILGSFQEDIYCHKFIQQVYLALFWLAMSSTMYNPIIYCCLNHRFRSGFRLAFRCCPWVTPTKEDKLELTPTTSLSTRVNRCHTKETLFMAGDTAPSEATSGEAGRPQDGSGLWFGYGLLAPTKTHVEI
Summary of the method: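 Filter-based scintillation counting measured radioligand bound to receptor extracted from CHO cells, 4 hours after compound addition. Chemicals screened first at 25 uM in duplicate, with actives retested in concentration series relative to DMSO.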

[7] = molecular target: human Vasopressin 1A Receptor (V1A), AVPR1A (gene 552) (UniProt P37288); test: NVS_GPCR_hV1A: NovaScreen (NVS) G Protein-Coupled Receptor Assay for human Vasopressin 1A Receptor (V1A) (AID 2283284)
Sequence of human Vasopressin 1A Receptor (V1A), AVPR1A (gene 552) (P37288 whole entry, looked up): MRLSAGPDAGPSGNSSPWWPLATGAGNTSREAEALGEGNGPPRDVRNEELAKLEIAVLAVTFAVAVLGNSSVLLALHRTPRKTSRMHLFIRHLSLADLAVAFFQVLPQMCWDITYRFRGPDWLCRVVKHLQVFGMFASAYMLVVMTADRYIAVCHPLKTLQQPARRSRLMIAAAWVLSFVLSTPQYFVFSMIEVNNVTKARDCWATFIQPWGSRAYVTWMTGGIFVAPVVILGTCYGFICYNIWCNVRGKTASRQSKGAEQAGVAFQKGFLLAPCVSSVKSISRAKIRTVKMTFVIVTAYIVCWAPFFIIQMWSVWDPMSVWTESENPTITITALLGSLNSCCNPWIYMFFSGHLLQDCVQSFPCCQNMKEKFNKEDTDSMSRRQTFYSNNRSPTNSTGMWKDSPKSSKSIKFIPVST
Summary of the method: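 Cell-free radioligand displacement on human platelet preparations, 1.5 h incubation, filter-based scintillation counting. Chemicals first tested in duplicate at 25 uM; actives then run in concentration-response up to 50 uM, loss of signal fitted against DMSO.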

[8] = molecular target: D(1A) dopamine receptor (Homo sapiens) (UniProt P21728); test: NVS_GPCR_hDRD1: NovaScreen (NVS) G Protein-Coupled Receptor Assay for human Dopamine Receptor D1 (DRD1) (AID 2283269)
Sequence of D(1A) dopamine receptor (Homo sapiens) (P21728 whole entry, looked up): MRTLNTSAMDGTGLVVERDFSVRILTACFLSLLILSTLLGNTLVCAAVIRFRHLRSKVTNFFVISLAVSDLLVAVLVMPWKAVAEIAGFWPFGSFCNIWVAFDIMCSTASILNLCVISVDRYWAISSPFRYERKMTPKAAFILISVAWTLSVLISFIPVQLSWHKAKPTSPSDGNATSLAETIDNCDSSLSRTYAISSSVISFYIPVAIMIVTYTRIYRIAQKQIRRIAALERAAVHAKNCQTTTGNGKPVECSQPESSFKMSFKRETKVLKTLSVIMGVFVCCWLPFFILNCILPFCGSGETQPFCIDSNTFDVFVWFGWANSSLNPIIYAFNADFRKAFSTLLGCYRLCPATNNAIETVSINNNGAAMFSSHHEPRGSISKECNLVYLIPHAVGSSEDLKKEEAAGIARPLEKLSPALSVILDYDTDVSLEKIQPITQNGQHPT
Summary of the method: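 HEK293-derived receptor preparation; radioligand competitive displacement; 1 h; filtration + scintillation counting. DMSO = negative control/baseline. Primary: 25 uM, duplicate; secondary: concentration–response for actives.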

[9] = molecular target: human Opioid Receptor Delta 1 (Opiate D1), OPRD1 (gene 4985) (UniProt P41143); test: NVS_GPCR_hOpiate_D1: NovaScreen (NVS) G Protein-Coupled Receptor Assay for human Opioid Receptor Delta 1 (Opiate D1) (AID 2283280)
Sequence of human Opioid Receptor Delta 1 (Opiate D1), OPRD1 (gene 4985) (P41143 whole entry, looked up): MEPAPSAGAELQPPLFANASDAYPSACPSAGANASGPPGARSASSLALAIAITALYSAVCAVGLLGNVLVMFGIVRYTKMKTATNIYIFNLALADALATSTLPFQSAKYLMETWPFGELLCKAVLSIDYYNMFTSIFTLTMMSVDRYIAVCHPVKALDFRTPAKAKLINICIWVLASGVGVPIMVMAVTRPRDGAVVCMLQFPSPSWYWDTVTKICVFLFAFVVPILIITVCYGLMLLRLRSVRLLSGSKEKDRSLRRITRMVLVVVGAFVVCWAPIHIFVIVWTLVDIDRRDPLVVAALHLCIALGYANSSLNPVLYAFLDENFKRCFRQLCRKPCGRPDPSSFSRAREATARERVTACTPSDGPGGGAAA
Summary of the method: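 Radioligand displacement on membranes from CHO cells expressing the receptor, read by filter scintillation counting 1 h after dosing. Duplicate single-point screen at 25 uM, then concentration series for actives; loss of signal versus DMSO.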

[10] = molecular target: human Histamine 1 Receptor (H1), HRH1 (gene 3269) (UniProt P35367); test: NVS_GPCR_hH1: NovaScreen (NVS) G Protein-Coupled Receptor Assay for human Histamine 1 Receptor (H1) (AID 2283268)
Summary of the method: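 Cell-free radioligand displacement at human H1 receptor, 1 h, filter scintillation counting; primary screen 25 uM in duplicate, hits in concentration series; loss of binding fitted vs DMSO.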

[11] = molecular target: Muscarinic acetylcholine receptor M2 (Homo sapiens) (UniProt P08172); test: NVS_GPCR_hM2: NovaScreen (NVS) G Protein-Coupled Receptor Assay for human Muscarinic, M2 Receptor (AID 2283273)
Sequence of Muscarinic acetylcholine receptor M2 (Homo sapiens) (P08172 whole entry, looked up): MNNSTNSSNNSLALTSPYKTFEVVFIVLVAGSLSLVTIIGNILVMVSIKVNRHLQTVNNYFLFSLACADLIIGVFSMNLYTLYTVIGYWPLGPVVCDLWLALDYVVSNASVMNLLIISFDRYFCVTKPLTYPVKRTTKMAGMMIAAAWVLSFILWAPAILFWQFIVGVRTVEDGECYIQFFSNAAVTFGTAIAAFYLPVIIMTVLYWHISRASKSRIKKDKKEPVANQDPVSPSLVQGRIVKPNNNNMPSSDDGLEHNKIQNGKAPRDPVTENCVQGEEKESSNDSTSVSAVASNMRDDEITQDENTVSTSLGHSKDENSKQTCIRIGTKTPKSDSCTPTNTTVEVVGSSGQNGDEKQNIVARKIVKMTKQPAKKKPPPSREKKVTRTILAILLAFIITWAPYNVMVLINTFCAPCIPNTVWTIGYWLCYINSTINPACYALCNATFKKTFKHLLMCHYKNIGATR
Summary of the method: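 Cell-free radioligand binding using membranes from CHO cells expressing the receptor; filter-based scintillation counting after 1 hour of compound exposure. Loss of specific binding relative to DMSO baseline; primary screen at 25 uM in duplicate, actives then run in concentration series.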

[12] = molecular target: human Muscarinic, M4 Receptor, CHRM4 (gene 1132) (UniProt P08173); test: NVS_GPCR_hM4: NovaScreen (NVS) G Protein-Coupled Receptor Assay for human Muscarinic, M4 Receptor (AID 2283274)
Sequence of human Muscarinic, M4 Receptor, CHRM4 (gene 1132) (P08173 whole entry, looked up): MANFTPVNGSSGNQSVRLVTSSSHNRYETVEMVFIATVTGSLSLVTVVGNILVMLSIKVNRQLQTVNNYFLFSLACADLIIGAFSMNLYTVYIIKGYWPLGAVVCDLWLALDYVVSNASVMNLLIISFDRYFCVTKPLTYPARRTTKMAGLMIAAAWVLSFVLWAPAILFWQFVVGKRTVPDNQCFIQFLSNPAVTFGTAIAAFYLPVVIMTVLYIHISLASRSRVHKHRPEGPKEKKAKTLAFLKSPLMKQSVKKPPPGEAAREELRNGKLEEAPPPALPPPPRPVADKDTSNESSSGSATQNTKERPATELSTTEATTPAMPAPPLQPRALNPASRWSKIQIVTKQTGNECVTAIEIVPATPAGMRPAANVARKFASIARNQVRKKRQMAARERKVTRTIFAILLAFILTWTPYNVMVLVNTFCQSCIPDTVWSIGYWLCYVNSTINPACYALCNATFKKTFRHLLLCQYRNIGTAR
Summary of the method: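 Cell-free radioligand displacement using CHO-derived human M4 receptor protein, 1 h after dosing; bound radioactivity by filtration and scintillation counting. Primary screen single 25 uM duplicate, actives followed in concentration series.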

[13] = molecular target: human Endothelin Receptor Type B (ETB), EDNRB (gene 1910) (UniProt P24530); test: NVS_GPCR_hETB: NovaScreen (NVS) G Protein-Coupled Receptor Assay for human Endothelin Receptor Type B (ETB) (AID 2283267)
Summary of the method: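 Human astrocytoma cell membranes; radioligand competitive binding read by filter scintillation counting 4 hours after dosing. Single-concentration duplicate screen at 25 uM, then singleton concentration-response up to 50 uM; loss of signal versus DMSO.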

[14] = molecular target: Muscarinic acetylcholine receptor M1 (Homo sapiens) (UniProt P11229); test: NVS_GPCR_hM1: NovaScreen (NVS) G Protein-Coupled Receptor Assay for human Muscarinic, M1 Receptor (AID 2283270)
Summary of the method: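 Cell-free radioligand displacement using membrane protein extracted from CHO cells, read by filter-based scintillation counting 1 h after dosing. Loss of bound signal fitted versus DMSO; primary screen single concentration 25 uM in duplicate, actives followed by concentration series.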

[15] = molecular target: Muscarinic acetylcholine receptor M5 (Homo sapiens) (UniProt P08912); test: NVS_GPCR_hM5: NovaScreen (NVS) G Protein-Coupled Receptor Assay for human Muscarinic, M5 Receptor (AID 2283275)
Sequence of Muscarinic acetylcholine receptor M5 (Homo sapiens) (P08912 whole entry, looked up): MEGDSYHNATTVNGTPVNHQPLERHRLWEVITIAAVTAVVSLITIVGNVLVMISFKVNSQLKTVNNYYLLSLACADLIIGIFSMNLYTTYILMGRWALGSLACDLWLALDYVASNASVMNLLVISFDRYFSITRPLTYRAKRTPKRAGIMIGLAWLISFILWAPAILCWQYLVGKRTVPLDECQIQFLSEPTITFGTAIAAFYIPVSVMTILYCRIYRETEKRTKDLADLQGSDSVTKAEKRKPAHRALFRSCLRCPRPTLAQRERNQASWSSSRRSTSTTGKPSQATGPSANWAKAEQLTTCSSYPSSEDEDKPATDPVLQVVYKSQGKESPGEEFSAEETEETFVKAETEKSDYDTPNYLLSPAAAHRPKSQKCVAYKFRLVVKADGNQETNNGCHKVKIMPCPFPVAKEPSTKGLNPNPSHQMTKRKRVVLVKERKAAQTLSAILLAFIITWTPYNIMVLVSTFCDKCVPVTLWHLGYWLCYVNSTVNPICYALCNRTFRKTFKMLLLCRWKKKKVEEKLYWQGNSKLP
Summary of the method: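 Radioligand displacement on CHO-derived membrane preparations, 1 h, filter-based scintillation counting. Single-concentration duplicate screen at 25 uM; hits (e.g. 30% inhibition) retested in singleton concentration-response up to 50 uM. Loss of binding fitted versus DMSO.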

[16] = molecular target: human Orphanin, Opioid Related Nociceptin Receptor 1 (ORL1), OPRL1 (gene 4987) (UniProt P41146); test: NVS_GPCR_hORL1: NovaScreen (NVS) G Protein-Coupled Receptor Assay for human Orphanin, Opioid Related Nociceptin Receptor 1 (ORL1) (AID 2283283)
Summary of the method: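 Filter-based radioligand displacement with receptor extracted from HEK293 cells, read 1 hour after dosing by scintillation counting. Duplicate single-point screen at 25 uM; qualifying chemicals then run in concentration-response to 50 uM, analysed relative to DMSO.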

[17] = molecular target: human Neurotensin Receptor (NTS), NTSR1 (gene 4923) (UniProt P30989); test: NVS_GPCR_hNTS: NovaScreen (NVS) G Protein-Coupled Receptor Assay for human Neurotensin Receptor (NTS) (AID 2283279)
Summary of the method: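 Radioligand displacement on human NTSR1 protein from CHO cells, cell-free, 1 h, filter-based scintillation counting. Primary screen at 25 uM in duplicate; hits rerun in concentration-response up to 50 uM.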

[18] = molecular target: human Endothelin Receptor Type A (ETA), EDNRA (gene 1909) (UniProt P25101); test: NVS_GPCR_hETA: NovaScreen (NVS) G Protein-Coupled Receptor Assay for human Endothelin Receptor Type A (ETA) (AID 2283265)
Summary of the method: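 Cell-free radioligand displacement using SH-SY5Y-derived protein, 3 h incubation, filter-based scintillation counting. Primary screen in duplicate at 25 uM; actives then run in concentration-response up to 50 uM; loss of binding fitted versus DMSO.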

[19] = molecular target: Muscarinic acetylcholine receptor M3 (Homo sapiens) (UniProt P20309); test: NVS_GPCR_hM3: NovaScreen (NVS) G Protein-Coupled Receptor Assay for human Muscarinic, M3 Receptor (AID 2283272)
Summary of the method: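 Radioligand displacement binding on human M3 receptor in CHO-derived membranes, 1 h incubation, filter-based scintillation counting. Primary screen in duplicate at 25 uM; actives followed up in concentration series; loss of signal versus DMSO.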

[20] = molecular target: human Neuropeptide Receptor Y1 (NPY1), NPY1R (gene 4886) (UniProt P25929); test: NVS_GPCR_hNPY1: NovaScreen (NVS) G Protein-Coupled Receptor Assay for human Neuropeptide Receptor Y1 (NPY1) (AID 2283276)
Summary of the method: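 Cell-free radioligand binding using receptor extracted from SK-N-MC cells, 1 h incubation, filter-based scintillation counting. Primary screen single concentration 25 uM in duplicate; actives followed in concentration series. Loss of bound signal scored versus DMSO.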

SMILES: CCCCCCCCCc1ccc(O)cc1
- outcome [1]: inactive

SMILES: O=S(=O)(O)C(F)(F)C(F)(F)C(F)(F)C(F)(F)C(F)(F)C(F)(F)F
- outcome [2]: inactive
- AC50 [3]: 14.5 µM (active)

SMILES: Cc1cccc(C)c1N
- outcome [4]: inactive

SMILES: CC(C)(O)C(=O)Nc1ccc([N+](=O)[O-])c(C(F)(F)F)c1
- outcome [1]: inactive

SMILES: COc1ccc(O)c(C(C)(C)C)c1
- AC50 [5]: 25 µM (active)

SMILES: CCOP(=S)(OCC)SCSC(C)(C)C
- outcome [1]: inactive

SMILES: Oc1c(Cl)c(Cl)c(Cl)c(Cl)c1Cl
- outcome [6]: inactive
- outcome [1]: inactive
- outcome [7]: inactive

SMILES: O=C(NC(=O)c1c(F)cccc1F)Nc1cc(Cl)c(OC(F)(F)C(F)F)c(Cl)c1
- outcome [3]: inactive

SMILES: N#Cc1ccc(N(CC(N)=O)CC(F)(F)F)cc1C(F)(F)F
- outcome [7]: inactive

SMILES: O=C(O)C(F)(F)C(F)(F)C(F)(F)C(F)(F)C(F)(F)C(F)(F)C(F)(F)C(F)(F)C(F)(F)F
- AC50 [8]: 16.8 µM (active)
- AC50 [9]: 16.4 µM (active)
- outcome [1]: inactive
- AC50 [3]: 25 µM (active)

SMILES: Cc1cc(-c2ccc(N)c(C)c2)ccc1N
- outcome [5]: inactive
- outcome [10]: inactive

SMILES: Cc1ccc(O)c(C)c1
- AC50 [7]: 0.12 µM (active)

SMILES: CCC(=O)O[C@H]1CC[C@H]2[C@@H]3CCC4=CC(=O)CC[C@]4(C)[C@H]3CC[C@]12C
- outcome [11]: inactive
- AC50 [12]: 2.04 µM (active)

SMILES: C[C@]12CCC(=O)C=C1CC[C@@H]1[C@@H]2CC[C@@]2(C)[C@H]1CC[C@]2(C)O
- outcome [9]: inactive

SMILES: O=C(N[C@H]1CN2CCC1CC2)c1cc2ccoc2cn1
- AC50 [11]: 25 µM (active)

SMILES: Oc1ccc(C(c2ccc(O)cc2)(C(F)(F)F)C(F)(F)F)cc1
- AC50 [5]: 9.39 µM (active)
- outcome [13]: inactive
- AC50 [8]: 2.86 µM (active)
- AC50 [14]: 37 µM (active)
- outcome [11]: inactive
- AC50 [12]: 32.5 µM (active)
- AC50 [15]: 18.4 µM (active)
- AC50 [9]: 11.4 µM (active)
- AC50 [16]: 25 µM (active)

SMILES: Cc1cc2c3c(c1)C(c1ccccc1)=N[C@@H](NC(=O)c1ccncc1)C(=O)N3CC2
- outcome [6]: inactive
- outcome [17]: inactive
- outcome [3]: inactive

SMILES: CCC(C)(c1ccc(O)cc1)c1ccc(O)cc1
- AC50 [8]: 11.3 µM (active)
- outcome [6]: inactive
- AC50 [9]: 13.2 µM (active)

SMILES: CC(C)(c1ccccc1)c1ccc(O)cc1
- outcome [5]: inactive
- AC50 [8]: 25 µM (active)
- outcome [4]: inactive
- outcome [15]: inactive
- AC50 [6]: 25 µM (active)

SMILES: CCC(C)(CC)c1cc(NC(=O)c2c(OC)cccc2OC)on1
- AC50 [3]: 1.03 µM (active)

SMILES: CCOC(=O)C(O)(c1ccc(Cl)cc1)c1ccc(Cl)cc1
- outcome [3]: inactive

SMILES: CCCCCCCCCC[N+](C)(C)CCCCCCCCCC
- AC50 [18]: 6.49 µM (active)
- AC50 [5]: 5.51 µM (active)
- AC50 [13]: 16.4 µM (active)
- AC50 [10]: 6.19 µM (active)
- AC50 [8]: 2.6 µM (active)
- AC50 [14]: 7.03 µM (active)
- AC50 [19]: 3.37 µM (active)
- AC50 [11]: 6.18 µM (active)
- AC50 [12]: 3.56 µM (active)
- AC50 [15]: 2.39 µM (active)
- AC50 [20]: 7.12 µM (active)
- AC50 [2]: 11.6 µM (active)
- AC50 [6]: 2.98 µM (active)
- AC50 [17]: 4.36 µM (active)
- AC50 [9]: 4.31 µM (active)
- AC50 [3]: 14.3 µM (active)
- AC50 [16]: 7.48 µM (active)

SMILES: O=C(O)C(F)(F)C(F)(F)C(F)(F)C(F)(F)C(F)(F)C(F)(F)C(F)(F)C(F)(F)F
- AC50 [3]: 6.2 µM (active)
